# Measured values taken from PubChem BioAssay (Tox21).
# Values joined by “and” are separate entries in the source; they are usually repeats but may differ in a detail not shown here. Equal values may be shown once. Inconclusive results are not listed. Entries that show only a call come without a potency. The source holds several records for some structures; these can differ, active in one and inactive in another. Active and inactive are the calls of the source. The call rests on the fitted dose curve; in most records, active means well fitted curve in the direction sought with a large enough effect in the repeat runs; inconclusive means weak or mixed curves; inactive means no such curve, though single readings can be large; an effect the other way counts as inactive or inconclusive.
# How the values were obtained:
# [1] = qHTS RealTime-Glo MT Cell Viability Assay in HepG2 cells - 40 hour (AID 1224870); further: nearly all actives have a fitted effect of over 50% in size
# In short: (§1)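 HepG2 cells (600/well) mixed with RealTime-Glo MT reagent, settled 5 h at 37 C/5% CO2 before compound addition. Nonlytic NanoLuc luminescence from viable-cell prosubstrate reduction read repeatedly during 40 h treatment at 37 C.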
# [2] = A CellTox Green Cytotoxicity Assay to monitor cytotoxicity in HEK293 cells - 40 hour (AID 1224871); further: nearly all actives have a fitted effect of over 45% in size
# In short: (§2)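 Each value comes from one timepoint of a single continuous run in which HEK293 cells with CellTox Green were exposed to compound for up to 40 h at 37 C, dye fluorescence rising with cell death.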
# [3] = qHTS RealTime-Glo MT Cell Viability Assay in HEK293 cells - 16 hour (AID 1224872); further: top concentration of the series differs between compounds; nearly all actives have a fitted effect of over 50% in size
# In short: (§3)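 HEK293 cells seeded with NanoLuc/prosubstrate reagent, rested 5 h at 37 C, then dosed and kept at 37 C up to 40 h. Nonlytic real-time luminescence from viable cells read at 0, 8, 16, 24, 32 and 40 h.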
# [4] = qHTS RealTime-Glo MT Cell Viability Assay in HepG2 cells - 8 hour (AID 1224873); further: nearly all actives have a fitted effect of over 55% in size
# In short: as §1
# [5] = qHTS RealTime-Glo MT Cell Viability Assay in HEK293 cells - 40 hour (AID 1224874); conditions: RealTime-Glo luminescence; max response: stronger effect = lower value; further: nearly all actives have a fitted effect of over 50% in size; further: potency means the concentration at half of the fitted maximal effect
# In short: (§4)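 qHTS format; HEK293 cells with NanoLuc/prosubstrate reagent, 37 C/5% CO2 for 5 h pre-dosing; compounds 23 nL in DMSO; luminescence at each time point reflects viable cells.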
# [6] = A CellTox Green Cytotoxicity Assay to monitor cytotoxicity in HEK293 cells - 24 hour (AID 1224875); further: series mostly up to about 77 µM; nearly all actives have a fitted effect of over 45% in size
# In short: as §2
# [7] = A CellTox Green Cytotoxicity Assay to monitor cytotoxicity in HepG2 cells - 16 hour (AID 1224876); further: nearly all actives have a fitted effect of over 45% in size; further: potency means the concentration at half of the fitted maximal effect
# In short: (§5)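 Continuous culture of HepG2 cells with a membrane-impermeant DNA dye; rising fluorescence marks dead cells. Compound exposure lasted up to 40 h at 37 C, with reads every 8 h from 0 h.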
# [8] = qHTS RealTime-Glo MT Cell Viability Assay in HepG2 cells - 32 hour (AID 1224877); further: nearly all actives have a fitted effect of over 55% in size
# In short: (§6)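 HepG2 cells (600/well) were dispensed with RealTime-Glo reagents, incubated 5 h at 37 °C, then treated with compounds in DMSO for up to 40 h. Nonlytic NanoLuc luminescence reflecting viable cells was read at each stated time point.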
# [9] = A CellTox Green Cytotoxicity Assay to monitor cytotoxicity in HepG2 cells - 24 hour (AID 1224878); further: nearly all actives have a fitted effect of over 45% in size; further: potency means the concentration at half of the fitted maximal effect
# In short: as §5
# [10] = A CellTox Green Cytotoxicity Assay to monitor cytotoxicity in HepG2 cells - 40 hour (AID 1224879); further: nearly all actives have a fitted effect of over 40% in size; further: potency means the concentration at half of the fitted maximal effect
# In short: as §5
# [11] = qHTS RealTime-Glo MT Cell Viability Assay in HEK293 cells - 0 hour (AID 1224880)
# In short: as §4
# [12] = A CellTox Green Cytotoxicity Assay to monitor cytotoxicity in HEK293 cells - 32 hour (AID 1224881); further: nearly all actives have a fitted effect of over 40% in size
# In short: as §2
# [13] = A CellTox Green Cytotoxicity Assay to monitor cytotoxicity in HepG2 cells - 0 hour (AID 1224882); further: nearly all actives have a fitted effect of over 35% in size; further: potency means the concentration at half of the fitted maximal effect
# In short: as §5
# [14] = A CellTox Green Cytotoxicity Assay to monitor cytotoxicity in HepG2 cells - 32 hour (AID 1224883); further: nearly all actives have a fitted effect of over 50% in size; further: potency means the concentration at half of the fitted maximal effect
# In short: as §5
# [15] = A CellTox Green Cytotoxicity Assay to monitor cytotoxicity in HEK293 cells - 8 hour (AID 1224884); further: nearly all actives have a fitted effect of over 35% in size
# In short: as §2
# [16] = qHTS RealTime-Glo MT Cell Viability Assay in HepG2 cells - 16 hour (AID 1224885); further: nearly all actives have a fitted effect of over 50% in size
# In short: as §6
# [17] = qHTS RealTime-Glo MT Cell Viability Assay in HEK293 cells - 24 hour (AID 1224886)
# In short: as §3
# [18] = qHTS RealTime-Glo MT Cell Viability Assay in HEK293 cells - 8 hour (AID 1224887)
# In short: as §4
# [19] = A CellTox Green Cytotoxicity Assay to monitor cytotoxicity in HEK293 cells - 16 hour (AID 1224888); further: nearly all actives have a fitted effect of over 35% in size
# In short: as §2
# [20] = qHTS RealTime-Glo MT Cell Viability Assay in HepG2 cells - 0 hour (AID 1224889); further: nearly all actives have a fitted effect of over 50% in size
# In short: as §6
structure (smiles),measurement,setting,value
C/C=C/c1ccc2c(c1)OCO2,outcome,[1],inactive
same,Potency,[2],inactive
same,outcome,[3],inactive
same,outcome,[4],inactive
same,max response,[5],-5.98% (inactive) and -4.01% (inactive)
same,Potency,[6],inactive
same,Potency,[7],inactive
same,outcome,[8],inactive
same,Potency,[9],inactive
same,Potency,[10],inactive
same,outcome,[11],inactive
same,Potency,[12],inactive
same,Potency,[13],inactive
same,Potency,[14],inactive
same,Potency,[15],inactive
same,outcome,[16],inactive
same,outcome,[17],inactive
same,outcome,[18],inactive
same,Potency,[19],inactive
same,outcome,[20],inactive
CCOP(=S)(OCC)Oc1ccc([N+](=O)[O-])cc1,outcome,[1],inactive
same,Potency,[2],inactive
same,outcome,[3],inactive
same,outcome,[4],inactive
same,max response,[5],-18.1% (inactive) and -17.8% (inactive)
same,Potency,[6],inactive
same,Potency,[7],inactive
same,outcome,[8],inactive
same,Potency,[9],inactive
same,Potency,[10],inactive
same,outcome,[11],inactive
same,Potency,[12],inactive
same,Potency,[13],inactive
same,Potency,[14],inactive
same,Potency,[15],inactive
same,outcome,[16],inactive
same,outcome,[17],inactive
same,outcome,[18],inactive
same,Potency,[19],inactive
same,outcome,[20],inactive
Nc1ncc([N+](=O)[O-])s1,outcome,[1],inactive
same,Potency,[2],inactive
same,outcome,[3],inactive
same,outcome,[4],inactive
same,max response,[5],0.802% (inactive) and 3.01% (inactive)
same,Potency,[6],inactive
same,Potency,[7],inactive
same,outcome,[8],inactive
same,Potency,[9],inactive
same,Potency,[10],inactive
same,outcome,[11],inactive
same,Potency,[12],inactive
same,Potency,[13],inactive
same,Potency,[14],inactive
same,Potency,[15],inactive
same,outcome,[16],inactive
same,outcome,[17],inactive
same,outcome,[18],inactive
same,Potency,[19],inactive
same,outcome,[20],inactive
OCc1ccco1,outcome,[1],inactive
same,Potency,[2],inactive
same,outcome,[3],inactive
same,outcome,[4],inactive
same,max response,[5],1.99% (inactive) and 6.54% (inactive)
same,Potency,[6],inactive
same,Potency,[7],inactive
same,outcome,[8],inactive
same,Potency,[9],inactive
same,Potency,[10],inactive
same,outcome,[11],inactive
same,Potency,[12],inactive
same,Potency,[13],inactive
same,Potency,[14],inactive
same,Potency,[15],inactive
same,outcome,[16],inactive
same,outcome,[17],inactive
same,outcome,[18],inactive
same,Potency,[19],inactive
same,outcome,[20],inactive
Nc1cc(Cl)cc(Cl)c1,outcome,[1],inactive
same,Potency,[2],inactive
same,outcome,[3],inactive
same,outcome,[4],inactive
same,max response,[5],-2.18% (inactive) and 1.19% (inactive)
same,Potency,[6],inactive
same,Potency,[7],inactive
same,outcome,[8],inactive
same,Potency,[9],inactive
same,Potency,[10],inactive
same,outcome,[11],inactive
same,Potency,[12],inactive
same,Potency,[13],inactive
same,Potency,[14],inactive
same,Potency,[15],inactive
same,outcome,[16],inactive
same,outcome,[17],inactive
same,outcome,[18],inactive
same,Potency,[19],inactive
same,outcome,[20],inactive
C=CC#N,outcome,[1],inactive
same,Potency,[2],inactive
same,outcome,[3],inactive
same,outcome,[4],inactive
same,max response,[5],-6.45% (inactive) and -0.644% (inactive)
same,Potency,[6],inactive
same,Potency,[7],inactive
same,outcome,[8],inactive
same,Potency,[9],inactive
same,Potency,[10],inactive
same,outcome,[11],inactive
same,Potency,[12],inactive
same,Potency,[13],inactive
same,Potency,[14],inactive
same,Potency,[15],inactive
same,outcome,[16],inactive
same,outcome,[17],inactive
same,outcome,[18],inactive
same,Potency,[19],inactive
same,outcome,[20],inactive
O=C(O)Cc1ccccc1,outcome,[1],inactive
same,Potency,[2],inactive
same,outcome,[3],inactive
same,outcome,[4],inactive
same,max response,[5],21.7% (inactive) and 3.56% (inactive)
same,Potency,[6],inactive
same,Potency,[7],inactive
same,outcome,[8],inactive
same,Potency,[9],inactive
same,Potency,[10],inactive
same,outcome,[11],inactive
same,Potency,[12],inactive
same,Potency,[13],inactive
same,Potency,[14],inactive
same,Potency,[15],inactive
same,outcome,[16],inactive
same,outcome,[17],inactive
same,outcome,[18],inactive
same,Potency,[19],inactive
same,outcome,[20],inactive
[N-]=[N+]=CC(=O)OC[C@H](N)C(=O)O,outcome,[1],inactive
same,Potency,[2],inactive
same,outcome,[3],inactive
same,outcome,[4],inactive
same,max response,[5],8.97% (inactive) and 11.4% (inactive)
same,Potency,[6],inactive
same,Potency,[7],27.5 µM (active) and inactive
same,outcome,[8],inactive
same,Potency,[9],24.5 µM (active) and inactive
same,Potency,[10],43.6 µM (active) and inactive
same,outcome,[11],inactive
same,Potency,[12],inactive
same,Potency,[13],34.7 µM (active) and inactive
same,Potency,[14],38.9 µM (active) and inactive
same,Potency,[15],inactive
same,outcome,[16],inactive
same,outcome,[17],inactive
same,outcome,[18],inactive
same,Potency,[19],inactive
same,outcome,[20],inactive
NNc1ccccc1,outcome,[1],inactive
same,Potency,[2],inactive
same,outcome,[3],inactive
same,outcome,[4],inactive
same,max response,[5],3.45% (inactive) [middle of 5 runs]
same,Potency,[6],inactive
same,Potency,[7],inactive
same,outcome,[8],inactive
same,Potency,[9],inactive
same,Potency,[10],inactive
same,outcome,[11],inactive
same,Potency,[12],inactive
same,Potency,[13],inactive
same,Potency,[14],inactive
same,Potency,[15],inactive
same,outcome,[16],inactive
same,outcome,[17],inactive
same,outcome,[18],inactive
same,Potency,[19],inactive
same,outcome,[20],inactive
COP(=S)(OC)Oc1ccc(SC)c(C)c1,outcome,[1],inactive
same,Potency,[2],inactive
same,outcome,[3],inactive
same,outcome,[4],inactive
same,max response,[5],-4.14% (inactive) and -8.35% (inactive) and 5.42% (inactive)
same,Potency,[6],inactive
same,Potency,[7],inactive
same,outcome,[8],inactive
same,Potency,[9],inactive
same,Potency,[10],inactive
same,outcome,[11],inactive
same,Potency,[12],inactive
same,Potency,[13],inactive
same,Potency,[14],inactive
same,Potency,[15],inactive
same,outcome,[16],inactive
same,outcome,[17],inactive
same,outcome,[18],inactive
same,Potency,[19],inactive
same,outcome,[20],inactive
Cc1cccc(N)c1,outcome,[1],inactive
same,Potency,[2],inactive
same,outcome,[3],inactive
same,outcome,[4],inactive
same,max response,[5],6.61% (inactive) and 3.01% (inactive)
same,Potency,[6],inactive
same,Potency,[7],inactive
same,outcome,[8],inactive
same,Potency,[9],inactive
same,Potency,[10],inactive
same,outcome,[11],inactive
same,Potency,[12],inactive
same,Potency,[13],inactive
same,Potency,[14],inactive
same,Potency,[15],inactive
same,outcome,[16],inactive
same,outcome,[17],inactive
same,outcome,[18],inactive
same,Potency,[19],inactive
same,outcome,[20],inactive
Nc1cccc(Cl)c1,outcome,[1],inactive
same,Potency,[2],inactive
same,outcome,[3],inactive
same,outcome,[4],inactive
same,Potency,[5],21.9 µM (active)
same,max response,[5],0.922% (inactive)
same,Potency,[6],inactive
same,Potency,[7],inactive
same,outcome,[8],inactive
same,Potency,[9],inactive
same,Potency,[10],inactive
same,outcome,[11],inactive
same,Potency,[12],inactive
same,Potency,[13],inactive
same,Potency,[14],inactive
same,Potency,[15],inactive
same,outcome,[17],inactive
same,outcome,[18],inactive
same,Potency,[19],inactive
same,outcome,[20],inactive
Cc1cc(O)ccc1Cl,outcome,[1],inactive
same,Potency,[2],inactive
same,outcome,[3],inactive
same,outcome,[4],inactive
same,max response,[5],-0.728% (inactive) and -2.63% (inactive) and 0.546% (inactive)
same,Potency,[6],inactive
same,Potency,[7],inactive
same,outcome,[8],inactive
same,Potency,[9],inactive
same,Potency,[10],inactive
same,outcome,[11],inactive
same,Potency,[12],inactive
same,Potency,[13],inactive
same,Potency,[14],inactive
same,Potency,[15],inactive
same,outcome,[16],inactive
same,outcome,[17],inactive
same,outcome,[18],inactive
same,Potency,[19],inactive
same,outcome,[20],inactive
